Sampled rows, rich in hits. Any-hit rate of the full collection: about 5.9%.
RORg inh: inhibitors of mouse ROR gamma transcriptional activity. P51450. Drosophila S2 Gal4-RORgamma UAS-luciferase reporter, 20 h. Potency, µM (doses to about 53.6 µM), inactives show top-dose activity change, negative = inhibition, most hits filed as inhibitors. 310,000 tested, 5.4% active; note: % is set by controls: 0 for no effect and ±100 for the full control effect; nearly all actives have a fitted effect of over 60% in size
Target sequence (P51450 whole entry, looked up, the tested form may be a part): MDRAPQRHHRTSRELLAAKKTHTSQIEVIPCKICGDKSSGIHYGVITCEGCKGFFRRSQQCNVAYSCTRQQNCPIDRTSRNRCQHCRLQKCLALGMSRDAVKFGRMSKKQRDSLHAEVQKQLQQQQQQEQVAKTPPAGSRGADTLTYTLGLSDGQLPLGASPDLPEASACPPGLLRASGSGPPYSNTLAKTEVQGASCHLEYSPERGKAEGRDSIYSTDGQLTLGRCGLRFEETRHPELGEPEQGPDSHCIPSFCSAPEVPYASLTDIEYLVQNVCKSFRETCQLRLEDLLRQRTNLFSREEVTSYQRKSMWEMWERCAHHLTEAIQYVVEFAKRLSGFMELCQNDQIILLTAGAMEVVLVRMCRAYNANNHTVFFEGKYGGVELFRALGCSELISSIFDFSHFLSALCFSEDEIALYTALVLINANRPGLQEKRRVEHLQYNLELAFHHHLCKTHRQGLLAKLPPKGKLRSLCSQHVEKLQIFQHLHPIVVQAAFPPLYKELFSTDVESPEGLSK
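A Gal4/UAS one-hybrid system in insect cells: metallothionein-promoter Gal4–ROR gamma fusion plus Photinus luciferase reporter. Copper sulfate 700 uM final, 20 hr ambient incubation, luminescent detection after 10 min with reagent.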
GLP1R ag: agonists of human GLP-1 receptor; HEK293 GLP-1R CRE-luciferase, luminescence, 4-6 h; cells express a hypersensitive GLP-1R form; Potency, µM (doses to about 45.6 µM), for inactives: at the highest dose activation, most hits filed as activators; 380,000 tested, 0.007% active; note: % of control where 0% means no effect
Gal4-VP16 FLuc: counter-screen for ROR gamma inhibitors: Gal4-VP16 reporter | Drosophila S2 Gal4-VP16 UAS-luciferase, luminescence, 20 h | Potency, µM (doses to about 53.6 µM), without a hit: at the highest dose activity, negative = inhibition, most hits filed as inhibitors | 310,000 tested, 3.5% active | AID 2546;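 note: Gal4-VP16 expression switched on by copper sulfate through the metallothionein promoter; % is set by controls: 0 for no effect and ±100 for the full control effect; nearly all actives have a fitted effect of over 50% in size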
GLP-1R inv ag: acts as inverse agonist at human GLP-1 receptor | AID 624417 | P43220 | 410,000 tested, 1.6% active | Potency, µM (highest dose often 38.3 µM), inactives show top-dose activity change, negative = inhibition, usual class: inhibitors | HEK293 GLP-1R CRE-luciferase, luminescence, 24 h; GLP-1R form is constitutively active; note: % is set by controls: 0 for no effect and ±100 for the full control effect; nearly all actives have a fitted effect of over 55% in size
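Assay principle: reduced luminescence from a cAMP-responsive reporter in HEK293 cells co-expressing a constitutively active GLP-1R. Conditions: 24 hr compound incubation, 37 deg C, 5% CO2.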
HEK293 tox: cytotoxicity in counter-screen for GLP-1R inverse agonists. HEK293 cAMP-luciferase reporter cells, luminescence, 24 h. Potency, µM (doses to about 38.3 µM), for the others: top-dose activity change, negative = inhibition, hits mostly inhibitors. 410,000 tested, 0.13% active. AID 624418;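 note: loss of luciferase light is scored as toxicity; % is set by controls: 0 for no effect and ±100 for the full control effect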
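To flag toxic compounds, the library was rerun on cells for 24 hr at 37 deg C and 5% CO2. Viability-linked luminescence was captured 12 min after adding luciferase detection reagent.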
Starred values were filed as active, the others as inactive; ? = inconclusive; nt = no result given; [ ] = dose if it differs, or a comment. Calls come from the whole dose curve; as a rule, active = well fitted curve in the direction sought with a large enough effect; inconclusive = small, poorly fitted or top-dose-only effect, or another doubt; inactive = no such curve, though single readings can be large; an effect the other way counts as inactive or inconclusive. Potency is the fitted concentration of half-maximal effect.

SMILES	RORg inh	GLP1R ag	Gal4-VP16 FLuc	GLP-1R inv ag	HEK293 tox
COCCNC(=O)CCn1c(=O)c2cc(OC)c(OC)cc2n(CC(=O)Nc2ccc(Cl)cc2F)c1=O	nt	nt	nt	8%	41%
COc1ccc(-c2cc(C(=O)OCC(=O)NC3CC3)c3ccccc3n2)cc1	nt	17%	nt	-20%	-3%
O=C(NCc1cn(-c2ccccc2)nc1-c1ccccc1)c1ccc([N+](=O)[O-])cc1	?	-5%	7.1µM*	-4%	-32%
COC(=O)CC1(C(=O)OC)Oc2ccc(Br)cc2C(=O)N1c1ccc(Br)cc1Cl (configuration not stated)	?	14%	?	10µM*	-41%
O=C(CCCCn1c(=O)[nH]c2ccsc2c1=O)NCc1ccc2c(c1)OCO2	10%	-2%	5%	11%	-4%
Cc1ccc(NC(=S)NCCN(C2CCCCC2)C2CCCC2)cc1	11µM*	5%	-6%[10 µM]	?	0%
CCCc1nnc(NC(=O)Cc2coc3ccc(C)cc23)s1	nt	nt	nt	7%	-6%
COc1cccc(-n2cc(-c3ccc(F)cc3)[nH]c2=S)c1	1.3µM*	18%	?	?	2%
Cc1cccc(NC(=O)N(Cc2nc3ccccc3c(=O)[nH]2)C2CCCC2)c1	-33%	1%	-4%	?	-22%
S=C(NNc1cccc(Cl)c1)NC1CCCCC1	0.32µM*	9%	1.4µM*	10µM*	?
COc1ccccc1-c1nnc(NC(=O)CCS(=O)(=O)c2ccc(F)cc2)o1	nt	1%	nt	11%	-1%
O=C1c2cc(O)cc(O)c2OC[C@@H]1c1ccc(O)c(O)c1	1%	nt	-3%	nt	nt
Fc1ccc(Nc2nc(NCc3ccco3)c3ccccc3n2)cc1	?	2%	?	3.5µM*	?
Cc1[nH]n(-c2ccccc2)c(=O)c1/C=N\NC(=O)C1COc2ccccc2O1 (configuration not stated)	0.79µM*	-11%	1.1µM*	?	?
O=[N+]([O-])c1cccc(/C=C/C=N/Nc2nc(N3CCCCC3)nc(N3CCCCC3)n2)c1	7.9µM*	3%	-1%	13%	9%
CCSc1nc(-c2ccc(OC)cc2)nc2c1Cc1c(CO)cnc(C)c1O2	nt	nt	nt	1%	9%
CC1CCN(S(=O)(=O)c2ccc(C(=O)Nc3nnc(C4=COCCO4)o3)cc2)CC1	1.1µM*	-2%	1µM*	?	-10%
OC(c1ccccc1)c1nccc2ccccc12 (configuration not stated)	13µM*	6%	-11%	?	8%
CC1(C)CC(CC(=O)NNc2nc(-c3ccccc3)cs2)C(=O)O1 (configuration not stated)	-1%	-1%	-2%	-12%	-14%
CN(c1ccccc1)S(=O)(=O)c1cccc(NC(=O)CSc2n[nH]c(N)n2)c1	?	8%	7.1µM*	9%	-7%
CN(C)CCNC(=O)/C(=C/c1ccc(-c2cccc(Cl)c2)o1)NC(=O)c1ccccc1	3.2µM*	-1%	?	?	-6%
Cc1ccc(NC(=S)N2CCN(Cc3ccccc3)CC2)cc1	7.9µM*	14%	-1%	?	?
COc1cccc(CNC(=S)Nc2ccc(Cl)cc2C)c1	6.3µM*	0%	6.3µM*	?	?
CCC1CCCCN1S(=O)(=O)c1ccc(NC(=O)c2ccncc2)cc1 (configuration not stated)	40%	-1%	?	-28%	-2%
COc1ccc2[nH]cc(CCNc3ccnc(-c4ccccc4Cl)n3)c2c1	-10%	nt	3%	nt	nt
SMILES	RORg inh	GLP1R ag	Gal4-VP16 FLuc	GLP-1R inv ag	HEK293 tox
CCCCNC(=S)Nc1ccc(SC(F)F)cc1	14%	8%	1%	?	?
Cc1ccccc1NCC(=O)c1ccc(Br)cc1	16%	-14%	-15%	0%	4%
NC(=O)[C@@H]1CCCN1C(=O)C(Cc1cnc[nH]1)NC(=O)C1CCC(=O)N1 (some centres not stated)	16%	nt	-18%	nt	nt
COC(=O)N[C@@H](CCc1ccccc1)/C(C(=O)OC)=C(\C)NCc1ccccc1	6%	nt	-10%	nt	nt
Oc1c(N=NC(=S)Nc2ccccc2F)c2ccccc2n1Cc1ccc(Cl)cc1	4µM*	-2%	-14%	-6%	-12%
CCN(CC(=O)NCc1ccc(F)cc1)Cc1cc(=O)n2ccsc2n1	6%	5%	-1%	6%	1%
COc1cccc(-c2cc(C(=O)N/N=C/c3ccco3)c3ccccc3n2)c1	3.2µM*	6%	7.1µM*	20%	7%

Bioassay records: PubChem BioAssay, National Center for Advancing Translational Sciences (NCATS)
